# Results as given in PubChem BioAssay (NCATS).
# Inconclusive results are not listed. Active and inactive are the calls of the source. Calls come from the whole dose curve.
# Experiment: Cytotoxicity counterscreen for inhibitors of SARS-CoV-2 cell entry (AID 1645845); note: nearly all actives have a fitted effect of over 50% in size
# Details: cell viability (SARS-CoV-2 entry assay cells); series mostly up to 57.1 µM; activity change, negative = cytotoxicity: at the top concentration
# Procedure, shortened: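 ATP-content luminescence (ATPLite 1step, 15 min RT) read after 48 h compound exposure of Expi293F cells stably expressing human ACE2; normalized to cells-only wells and media-only wells.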
# % is set by controls: 0 for no effect and ±100 for the full control effect; potency is the fitted concentration of half-maximal effect.
SMILES,Potency,"activity change, negative = cytotoxicity",outcome
COC(=O)Nc1nc2ccc(Sc3ccccc3)cc2[nH]1,inactive,,
COCCOC(=O)C1=C(C)NC(C)=C(C(=O)OC/C=C/c2ccccc2)C1c1cccc([N+](=O)[O-])c1 (stereo not given),,-22.4% (inactive),
O=c1[nH]c(=O)n([C@H]2C[C@H](O)[C@@H](CO)O2)cc1C(F)(F)F,,-4.02% (inactive),
CN1CCCN=C1COC(=O)C(O)(c1ccccc1)C1CCCCC1 (stereo not given),,,inactive
O=C1NC2CCCCN2C12CCN(CCCN1c3ccccc3CCc3ccc(Cl)cc31)CC2 (stereo not given),,-27% (inactive),
CCOC(=O)C1=C[C@]2(CC)CCCN3CCc4c(n1c1ccccc41)[C@@H]32,,-18.6% (inactive),
O=C(O)[C@H](O)[C@@H](O)[C@H](O[C@@H]1O[C@H](CO)[C@H](O)[C@H](O)[C@H]1O)[C@H](O)CO,,-15.1% (inactive),
CN(C)CCOC(c1ccccc1)c1ccc(Br)cc1 (stereo not given),,,inactive
COC(=O)[C@H]1[C@H]2C[C@@H]3c4[nH]c5cc(OC)ccc5c4CCN3C[C@H]2C[C@@H](OC(=O)/C=C/c2ccc(O)c(OC)c2)[C@@H]1OC,,,inactive
CN(C)CCCN1c2ccccc2Sc2ccccc21,,-7.7% (inactive),
CCCCN(CCCC)CC(O)c1cc(Cl)cc2c1-c1ccc(Cl)cc1/C2=C/c1ccc(Cl)cc1 (stereo not given),,1.17% (inactive),
CCN(CC)CCOc1ccc(/C(=C(\Cl)c2ccccc2)c2ccccc2)cc1,,-4.32% (inactive),
O=C(CCCN1CCN(c2ccc(F)cc2)CC1)NC1c2ccccc2CSc2ccccc21 (stereo not given),,,inactive
CN(C)C(=S)SSC(=S)N(C)C,1.58 µM (active),,
O=C(Nc1ccccc1)OCC(CN1CCCCC1)OC(=O)Nc1ccccc1 (stereo not given),,-7.51% (inactive),
CN(C(=O)c1c(O)c2ccccc2n(C)c1=O)c1ccccc1,,-10.3% (inactive),
O=C1C(CCS(=O)c2ccccc2)C(=O)N(c2ccccc2)N1c1ccccc1 (stereo not given),,,inactive
Nc1c(NC/C=C\COc2cc(CN3CCCCC3)ccn2)c(=O)c1=O,,,inactive [at 27.1 µM]
CN1CCC(=C2c3ccccc3CCc3sccc32)CC1,,-21.9% (inactive),
C[C@@H](CN(C)C)CN1c2ccccc2Sc2ccccc21,,,inactive
Cc1cc2nc3ccc(=[N+](C)C)cc-3sc2cc1N,22.4 µM (active),,
O=C(CCCN1CCC(O)(c2ccc(Br)cc2)CC1)c1ccc(F)cc1,,-18.6% (inactive),
CC1=CC(=O)c2ccccc2C1=O,,-23% (inactive),
CCOC(=O)C1=C(C)NC(C)=C(C(=O)OCC)C1c1ccccc1/C=C/C(=O)OC(C)(C)C,,-7.54% (inactive),
CN(Cc1cc(Br)cc(Br)c1N)C1CCCCC1,inactive,,
CCCSS/C(CCO)=C(\C)N(C=O)Cc1cnc(C)nc1N,,,inactive
CCCCCCOC(=O)NC(=N)c1ccc(NCc2nc3cc(C(=O)N(CCC(=O)OCC)c4ccccn4)ccc3n2C)cc1,inactive,,
CCCOc1ccc2nc(NC(=O)OC)[nH]c2c1,,-33% (inactive),
CN1CCCCC1CCN1c2ccccc2Sc2ccc(S(C)=O)cc21 (stereo not given),,,inactive
CCCCC(CC)COC(=O)C(C#N)=C(c1ccccc1)c1ccccc1 (stereo not given),,-29.3% (inactive),
